According to the supplement of paper PMC6555819:

What was measured:
Assay in all cases: PBM binding z-score (relative to random genomic background probes); higher = stronger binding; sequences stand for … in GC…GCGATTGACAGCGTAGAATGAAGG
[1] = test system: PPARg:RXRa DBDmut IVT, anti-RXR (DBD mutation: RXRa K156A/R161A, NR concentration 270 nM, RXRa partner concentration 90 nM)
In short: (§1)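 For binding z-scores, the reference was random background probes on custom Agilent 4×180K protein-binding microarrays. These arrays were incubated 1 h with ligand-free nuclear receptor dimers in PBS pH 7.4, 2% milk, 0.02% Triton X-100, 1 mM DTT, 0.2 mg/mL BSA and 0.4 mg/ml salmon testes DNA. Fluorescence was scanned after antibody detection of each partner (one per run) and regression-normalized.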

[2] = test system: PPARg:RXRa IVT, anti-PPARg (NR concentration 270 nM, RXRa partner concentration 90 nM)
In short: as §1

[3] = test system: PPARg DBDmut:RXRa IVT, anti-PPARg (DBD mutation: PPARg1 K132A/R137A, NR concentration 270 nM, RXRa partner concentration 90 nM)
In short: as §1

[4] = test system: PPARg DBDmut IVT, anti-PPARg (DBD mutation: PPARg1 K132A/R137A, NR concentration 270 nM)
In short: as §1

[5] = test system: PPARg homodimer (NR concentration 180 nM)
In short: as §1

[6] = test system: PXR:RXRa (NR concentration 270 nM, RXRa partner concentration 90 nM)
In short: as §1

[7] = test system: PXR homodimer (NR concentration 270 nM)
In short: as §1

[8] = test system: RARa:RXR (NR concentration 270 nM, RXRa partner concentration 90 nM)
In short: as §1

[9] = test system: RARa homodimer (NR concentration 270 nM)
In short: as §1

[10] = test system: RARb:RXRa (NR concentration 270 nM, RXRa partner concentration 90 nM)
In short: as §1

Row | Sequence | PBM binding z-score [1] | PBM binding z-score [2] | PBM binding z-score [3] | PBM binding z-score [4] | PBM binding z-score [5] | PBM binding z-score [6] | PBM binding z-score [7] | PBM binding z-score [8] | PBM binding z-score [9] | PBM binding z-score [10]
1 | TCATATAGGTAAAGATGAAAGTCGAACGATATGA | 3.2 | 1.97 | 1.28 | 0.63 | -1.18 | -0.0573 | -0.0684 | 0.268 | 0.0923 | 0.318
2 | GGAAGGAGGGCAAGTTGATAGCAGAGTTTGATGG | 3.75 | 3.16 | 0.411 | 0.837 | 2.03 | 1.44 | 2.2 | 0.685 | 1.5 | 2.54
3 | ACAGACAGGTGAGTGAAGGTAACACAGCTGGACG | 0.662 | 0.632 | 0.226 | -0.221 | 0.391 | -0.00194 | 0.205 | 0.574 | 0.248 | 0.597
4 | AATACAGGGTCACTAGGCCATAGTAGGTACGAAT | 4.35 | 6.47 | 2.07 | 1.76 | 2.21 | 3.31 | 0.565 | 4.46 | 0.595 | 4.11
5 | ATCTCTAGGCAACAAGTTCAGTGAAAGAGAGGAC | 0.952 | 0.456 | 0.856 | 0.154 | 0.297 | 0.875 | 1.52 | 0.335 | 0.376 | 1.32
6 | CAGCCTAGGTCAGGGCCAGTACAGGAGGAACGTT | 1.35 | 1.58 | -0.899 | -1.34 | 0.93 | 0.659 | -0.209 | 1.03 | -0.614 | 3.42
7 | CGTCAAAGTTCAACTATGGTAACGTAAAGCACGC | 0.569 | 1.9 | 1.06 | 1.31 | 3.74 | 4.94 | 4.27 | 4.14 | 2.09 | 5.33
8 | TCGAGTCGGTTACCAATGGGGCATTCAGCTTTCT | 0.844 | -0.0532 | -0.399 | -0.375 | -0.537 | -0.204 | -0.793 | -0.238 | -0.811 | 0.0866
9 | CAAACTGGGTCACGAAAGGTCAAAGTCGAATGAC | 8.29 | 8.88 | 2.86 | 1.62 | 5.34 | 7.09 | 2.6 | 7.48 | 2.73 | 5.56
10 | ATCTCTACGTAACCAAGTTCAGTGAATGCCGAAC | -0.22 | 0.0113 | 0.854 | 0.806 | 0.739 | 1.29 | 1.4 | 0.427 | 0.401 | 0.836
11 | ATCTCTAGGTAACCAAGTTCAGTGTATGCCGAAC | 3.75 | 3.04 | 0.877 | 1.39 | 0.882 | 1.9 | 1.95 | 0.828 | 1.09 | 1.08
12 | TCTGGGAGGACACGAAGGTCAGAGCTTTCCAGAG | 1.04 | 0.947 | -0.643 | -0.716 | 1.05 | 1.99 | 0.818 | 2.19 | 0.238 | 3.28
13 | TCGAGTAGGTTACCAATGGGGCGTTCAGCTTTCT | 3.2 | 2.46 | -0.504 | -0.846 | 0.122 | -0.176 | -0.801 | 0.167 | -0.443 | 0.773
14 | CGTCCAAGGTCAAGGTCAGCGAAAGAGACTCGAA | 3.83 | 4.71 | 0.201 | -0.753 | 3.43 | 4.67 | 0.58 | 4.95 | 0.668 | 5.52
15 | CCGAGTGGGGCATAAGGTTACCATAAGCCAGCCC | 2.28 | 2.81 | -1.47 | -1.33 | 0.587 | 0.569 | -0.243 | 1.27 | -0.802 | 1.35
16 | ATCTCTAGGTAACCAAGTTCATTGAATGCCGAAC | 3.59 | 3.08 | 1.78 | 1.57 | 1.37 | 3.97 | 7.05 | 1.72 | 1.19 | 1.75
17 | TTACCAAGGTGATCTGAGGTCGTTGATCCAACTC | 0.904 | 1.97 | 0.232 | -0.0515 | 1.46 | 5.06 | 1.41 | 2.02 | 0.209 | 1.55
18 | ATCTCTAGGTAAAGTTCAGTGAAAGATCGATAGA | 2.6 | 2.6 | 1.37 | 0.916 | 1.68 | 2.11 | 1.93 | 1.86 | 1.27 | 2.86
19 | GCTGCTAGGTCAGGTTTGTCAGCTAACGGGTACG | 3.26 | 1.92 | -0.625 | -0.587 | 0.518 | 0.229 | -0.27 | 0.51 | -0.0516 | 2.95
20 | GCATAGAGGTAATACAAGGTGAAAGTCCGATTGT | 1.06 | 1.35 | 0.658 | 0.616 | 0.00249 | 1.03 | -0.217 | 1.18 | 0.413 | 0.751
21 | ATATGTATGTTATCGGGTCATTCAGTTTGCGCAT | 4.28 | 4.3 | 1.17 | 1.83 | 1.39 | 3.37 | 6.74 | 2.59 | 1.05 | 1.98
22 | CCTACTGGGCCATTCAGAGGTCATTCATCATATG | 4.22 | 4.45 | -0.0468 | 0.03 | 2.18 | 4.81 | 2.5 | 4.07 | 0.581 | 2.9

Row | Sequence | PBM binding z-score [1] | PBM binding z-score [2] | PBM binding z-score [3] | PBM binding z-score [4] | PBM binding z-score [5] | PBM binding z-score [6] | PBM binding z-score [7] | PBM binding z-score [8] | PBM binding z-score [9] | PBM binding z-score [10]
23 | CCCGAAAGGTCGTGCTCAGGTGAGTATACCAAAC | 0.981 | 1.75 | 0.719 | 0.627 | 2.37 | 3.19 | 0.159 | 4.35 | 0.613 | 4.01
24 | CCTACTGGGCCATTCAGTGGTCATTGATCATATG | 3.99 | 3.43 | -0.19 | -0.875 | -0.524 | -0.597 | -0.649 | -0.725 | -0.259 | 0.368
25 | CCATACGGGTCACTCCAGGTTATAGCATCGGAGT | 1.6 | 3.66 | -0.54 | 0.0685 | 1.66 | 4.94 | 0.464 | 3.54 | 0.63 | 3.54
26 | CTACCAAGGTGCACAAGGTCGTTGATTACTATTC | 0.47 | 0.223 | 0.019 | -0.417 | 0.705 | 1.86 | 1.22 | 1.87 | 0.655 | 1.29
27 | ATCTCTCGGTAAAGTTCAGTGAAAGATCGATAGA | 0.0239 | 0.915 | 0.801 | 1.45 | 1.63 | 2.11 | 1.75 | 1.59 | 1.08 | 2.84
28 | CAGACTGGGGCAGAAAGGTTACCATACCATCCGG | 2.77 | 3.01 | -0.514 | -0.142 | 2.11 | 1.39 | -0.052 | 2.24 | 0.536 | 2.04
29 | ACTAGCAGGCCAAGGTTGGGTCACTCAAACAAAG | 0.282 | 0.868 | -0.95 | -1.46 | 0.597 | 0.524 | -0.493 | 1.24 | -0.93 | 1.69
30 | GGAGCGAGGGCAAGTTGATAGCAGAGTTTGATGG | 0.723 | 0.346 | -0.895 | -0.911 | 0.261 | 0.533 | 0.345 | 0.395 | -0.343 | 2.56
31 | TCATATAGGTAAACAGGTGAAACTCCGTAAGTTA | 5.13 | 4.56 | 1.07 | 1.38 | 1.21 | 0.711 | 0.237 | 1.28 | 0.733 | 0.76
32 | TTACCAAGGTGTAAGGTCGTTGATGCACGCCTTG | -0.345 | 1.3 | 0.0676 | -0.033 | 0.125 | 1.1 | 0.267 | 1.38 | -0.417 | 1.09
33 | CCTTACGGGTCACTCCAGGTTTTAGCATCGGAGT | 2.81 | 3.28 | 2.95 | 0.802 | 3.03 | 3.61 | 0.181 | 4.14 | 0.643 | 3.68
34 | TAGGCTAGGTCATTGGGCCAGTATAGTACGCATC | 2.74 | 3.99 | 0.305 | 0.421 | 1.41 | 1.32 | -0.0794 | 1.9 | 0.178 | 3.79
35 | CCTTACGGGTCACTTCAGGTTATAGCATCGGAGT | 3.08 | 3.1 | 0.834 | 0.414 | 1.97 | 5.04 | 0.776 | 3.67 | 1 | 3.57
36 | CGAACTAGGTCATTTACAGGACAGTGAATAGTAA | 8.11 | 8.23 | 5.73 | 3.57 | 2.35 | 1.74 | 0.63 | 2.39 | 0.283 | 3.39
37 | TCAGACAGGTGAAGGTAACTAAGGTACGCAGTCG | 2.56 | 1.27 | 0.501 | 0.42 | 0.309 | 0.646 | 0.152 | 1.22 | 0.362 | 1.24
38 | ATCTCCAGGTAAAAGTTCAGTGAATCCCGAGGAT | 0.0885 | 2.31 | 1.68 | 1.01 | 1.84 | 2.4 | 1.88 | 2.14 | 1.07 | 2.6
39 | ATCAAAAGGTCGACGAGGTGAGTATACACCGTTT | 0.837 | 2.54 | 1.44 | 1.18 | 2.16 | 3.22 | 0.528 | 3.88 | 1.22 | 4
40 | AGAACGAGGGCAATGAGTTGATACCACGGGTGGC | 3.03 | 2.47 | 0.451 | 0.33 | 0.443 | 1.66 | 5.24 | 0.38 | -0.193 | 2.19
41 | GCGACTGCGGCATCAGCAGGTTACCATAACTTAA | -0.255 | -0.657 | -1.23 | -0.596 | -0.378 | -0.379 | -0.376 | -0.0824 | -0.219 | -0.277
42 | TCGAGTAGGTTAGAGGCATTCAGAATGGCGTCGA | 1.65 | 0.965 | -0.829 | -0.771 | 0.087 | -0.51 | -0.852 | -0.767 | -0.955 | 0.0217
43 | GCTAGCAGGCCTTTTGGGTCACTCAATGACGGGC | 0.302 | 0.843 | -1.25 | -1.51 | -0.592 | 0.137 | -0.69 | 0.937 | -0.611 | 1.06
44 | TCCTATAGGTAAACAGGTGAAAGTCCGTAAGTTA | 3.29 | 3.06 | 0.2 | 0.663 | 0.672 | 0.638 | 0.0288 | 0.69 | 0.325 | 0.692
